Assay results published in article PMC5540273 (PLoS ONE, 2017).

Key:
Details in all cases: concentration: 1 μM, replicates: in singlicate; n = 1
ADCK4 = test system: ADCK4
AKT1 = test system: AKT1
AKT2 = test system: AKT2
AKT3 = test system: AKT3
ALK = test system: ALK
AMPK-alpha1 = test system: T1, AMPK-alpha1
T1 construct: gene PRKAA1

AMPK-alpha2 = test system: T2, AMPK-alpha2
T2 construct: gene PRKAA2

ANKK1 = test system: ANKK1
ARK5 = test system: T3, ARK5
T3 construct: gene NUAK1

ASK1 = test system: T4, ASK1
T4 construct: gene MAP3K5
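Note: KINOMEscan kinase panel screen.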

SMILES	%Inh (ADCK4)	%Inh (AKT1)	%Inh (AKT2)	%Inh (AKT3)	%Inh (ALK)	%Inh (AMPK-alpha1)	%Inh (AMPK-alpha2)	%Inh (ANKK1)	%Inh (ARK5)	%Inh (ASK1)
Cc1cccc(Nc2nc(N[C@H]3CCNC3)ncc2C(N)=O)c1.Cl [GSK2197149]	0%	0%	7%	0%	47%	22%	33%	79%	34%	0%
O=C(Nc1cccc(-c2nn3ncccc3c2-c2ccnc(Nc3ccccc3)n2)c1)c1c(F)cccc1F [GSK198271]	31%	0%	16%	0%	38%	12%	15%	69%	38%	0%
COc1cccc(NC(=O)NC2CCN(c3ccnc(Nc4cc(OC)c(OC)c(OC)c4)n3)C2)c1 (centres unmarked) [GSK1379763]	59%	0%	7%	0%	45%	0%	0%	40%	18%	0%
Cc1occc1-c1ncc(OC[C@@H](N)Cc2c[nH]c3ccccc23)cc1-c1ccc2[nH]nc(C)c2c1.O=C(O)C(F)(F)F [GSK682037]	82%	97%	99.8%	87%	24%	12%	0%	0%	0%	0%
Fc1ccc(-c2ncn(C3CCNCC3)c2-c2ccnc(Oc3ccc(-c4ccccc4)cc3)n2)cc1 [SB-245391]	0%	20%	31%	15%	39%	7%	20%	7%	1%	23%
FC(F)(F)c1ccc(/C=C/c2cncnc2Nc2ccc3[nH]c(Cc4ccccc4)nc3c2)cc1 [GW709199]	0%	0%	0%	0%	23%	0%	3%	0%	6%	0%
CN(C)Cc1ccc(-c2ccc3c(Nc4ccc(Oc5ccccn5)cc4)ccnc3c2)o1 [GW567148]	0%	0%	0%	0%	22%	8%	0%	0%	18%	0%
C[C@@H](Oc1cc(-n2cnc3cc(-c4ccnc(NCCS(C)(=O)=O)c4)ccc32)sc1C(N)=O)c1ccccc1Cl [GSK907232]	10%	0%	16%	0%	18%	0%	0%	0%	84%	0%
CCn1c(-c2nonc2N)nc2c(C#CC(C)(C)O)nc(OC[C@H](N)c3ccccc3)cc21 [GSK943949]	0%	95.8%	98.8%	95.8%	19%	0%	3%	0%	18%	0%
COC(=O)Nc1nc2ccc(Oc3ccc(NC(=O)Nc4cc(C(F)(F)F)ccc4F)cc3)cc2n1C.Cl [GW692089]	33%	0%	0%	0%	3%	0%	22%	31%	16%	40%
Nc1n[nH]c2cnc(-c3ccccc3)cc12 [SB-642124]	24%	0%	8%	0%	30%	0%	30%	23%	0%	6%
COc1cc2c(cc1OCCN1CCNCC1)ncc1c3ccc(C#N)cc3[nH]c21	5%	0%	0%	0%	26%	15%	4%	37%	22%	0%
COc1ccc(Nc2nccc(NCCNC(=O)c3cc4ccccc4s3)n2)cc1 [GSK1379896]	29%	0%	0%	0%	6%	0%	0%	6%	3%	0%
CNC(=O)c1ccccc1Nc1nc(Nc2ccc(N3CCOCC3)cc2)ncc1Cl.Cl [GSK1576028]	44%	42%	62%	0%	88%	99.2%	99.4%	12%	99.8%	0%
CSc1cccc2c(-c3ccncn3)c(-c3ccc(F)cc3)nn12 [GW514786]	35%	0%	0%	4%	29%	32%	0%	0%	12%	0%
O=C(Nc1n[nH]c2nc(-c3ccc(O)cc3)ccc12)C1CC1 [SB-710363]	0%	0%	0%	61%	0%	0%	0%	0%	0%	18%

SMILES	%Inh (ADCK4)	%Inh (AKT1)	%Inh (AKT2)	%Inh (AKT3)	%Inh (ALK)	%Inh (AMPK-alpha1)	%Inh (AMPK-alpha2)	%Inh (ANKK1)	%Inh (ARK5)	%Inh (ASK1)
Cl.c1ccc(-c2ccc3c(Nc4ccc5[nH]ncc5c4)ccnc3c2)nc1 [GW440137]	38%	0%	0%	0%	31%	0%	0%	14%	11%	0%
COc1ccc(-c2coc3ccc(-c4nnc(SCc5ccc(OC)c(C(F)(F)F)c5)o4)cc23)cc1	10%	4%	0%	0%	0%	31%	0%	38%	0%	17%
CC(=O)Nc1nc2cnc(Nc3cc(NC(=O)c4cccc(C5(C#N)CC5)c4Cl)ccc3C)nc2s1	0%	7%	13%	0%	0%	7%	21%	0%	2%	0%
O=C(Nc1n[nH]c2cc(-c3ccoc3)ccc12)C1CC1 [SB-738481]	0%	0%	0%	0%	0%	0%	0%	23%	0%	0%
Cl.NC(=O)c1cccc(Nc2nccc(Nc3ccc(Oc4c(Cl)cccc4Cl)c(Cl)c3)n2)c1 [GW659009]	14%	0%	0%	0%	3%	0%	0%	3%	0%	0%
c1ccc(Oc2ccc(Nc3ccnc4cc(-c5ccc(CNCCN6CCOCC6)o5)ccc34)cc2)nc1 [GW567145]	31%	0%	10%	0%	0%	0%	0%	34%	44%	0%
COC(=O)Nc1nc2cc(Oc3ccc(NC(=O)Nc4cc(C(F)(F)F)ccc4F)cn3)ccc2[nH]1.Cl.Cl [GW681170]	19%	0%	0%	0%	6%	19%	23%	8%	0%	10%
O=C(Nc1cccc(-c2nn3ccccc3c2-c2ccnc(Nc3cccc(C(F)(F)F)c3)n2)c1)c1c(F)cccc1F [GSK292658]	0%	0%	8%	2%	0%	0%	13%	13%	12%	2%
Cl.Cl.NCC(NCc1ccc(-c2ccnc3[nH]ccc23)s1)c1ccccc1 (centres unmarked) [GSK1321565]	44%	71%	25%	71%	64%	45%	28%	22%	82%	16%
CN(c1ccc(NC(=O)Nc2cc(C(F)(F)F)ccc2F)cc1)c1ccnc(Nc2ccc(S(N)(=O)=O)cc2)n1 [GW809893]	7%	17%	11%	9%	73%	27%	19%	78%	1%	0%
Cc1ccc(C(=O)N2CC[C@@H](O)C2)cc1-n1c(C)cc(OCc2ccc(F)cc2F)c(Br)c1=O	66%	0%	0%	0%	0%	2%	0%	0%	0%	0%
COCCOCCOc1cc2ncc3c4ccc(C#N)cc4[nH]c3c2cc1OC	0%	5%	0%	0%	0%	30%	1%	63%	12%	6%
Nc1ncnc2c1nc(-c1ccccc1)n2-c1ccccc1 [SKF-97293]	0%	2%	3%	16%	52%	23%	31%	29%	0%	0%
c1ccc(-c2n[nH]cc2Nc2ccnc3ccccc23)nc1 [GW694077]	51%	0%	2%	0%	21%	0%	0%	75%	0%	0%
Clc1ccc(-c2nn3ncccc3c2-c2ccnc(Nc3ccc4c(c3)OCCO4)n2)cc1 [GW829116]	90.4%	13%	0%	0%	0%	0%	0%	0%	0%	0%
O=C(NC1CCN(c2ccnc(Nc3ccc(F)cc3)n2)C1)c1cc2ccccc2s1 (centres unmarked) [GSK1379716]	61%	0%	16%	0%	3%	7%	20%	0%	21%	14%
